Drawing on PubChem BioAssay AID652054 (National Center for Advancing Translational Sciences (NCATS), 2013), this text covers max response, negative = inhibition for 90 molecules.

Structures are written as SMILES. The campaign covered roughly 360,000 compounds. About 9,100 (2.5%) were called active. About 4% were inconclusive and are not listed. Many of the other results were omitted from the sample, so actives are more common in it than they were. A number with no mark means an inactive call. Cut-off read from the data, not from the text of the source: active = max response below about -50%; inconclusive = no clear call, values can overlap the other calls; inactive = above that.
% is set by controls: 0 for no effect and ±100 for the full control effect.

Chain of D(3) dopamine receptor (Homo sapiens) (P35462 whole entry, looked up): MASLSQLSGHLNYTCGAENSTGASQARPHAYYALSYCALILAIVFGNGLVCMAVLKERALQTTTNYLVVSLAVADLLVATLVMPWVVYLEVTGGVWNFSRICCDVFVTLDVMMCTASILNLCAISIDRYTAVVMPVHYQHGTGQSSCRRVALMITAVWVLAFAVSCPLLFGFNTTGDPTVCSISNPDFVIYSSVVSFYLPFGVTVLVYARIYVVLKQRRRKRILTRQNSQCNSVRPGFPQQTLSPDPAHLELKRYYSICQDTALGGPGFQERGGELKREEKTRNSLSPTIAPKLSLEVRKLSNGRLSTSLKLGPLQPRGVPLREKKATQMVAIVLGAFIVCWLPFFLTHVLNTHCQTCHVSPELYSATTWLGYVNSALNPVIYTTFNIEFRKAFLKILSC

This test has as its target D(3) dopamine receptor (Homo sapiens) (UniProt P35462). In words: qHTS of D3 Dopamine Receptor Antagonist: qHTS. To be noted: D3R cells, DiscoveRx beta-arrestin luminescence, antagonist mode; stronger effect = lower value. The method, boiled down: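 Cells expressing the human receptor were seeded at 1500 cells/well, incubated overnight at 37 degrees C in 5% CO2, then exposed to library compounds with dopamine controls for 90 minutes at 37 degrees C before luminescent detection.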
(qHTS replaces the single test concentration by a dilution series.)
`O=C(Nc1nccs1)C1CCCN1S(=O)(=O)c1cccc2cccnc12` (stereo not given): the max response, negative = inhibition is -56.6% (active). To `CCc1cccc(C)c1NC(=O)COC(=O)CC1CCCC1` belongs -10.7%; to `Cc1cn([C@H]2C[C@H](O)[C@@H](/C=C/C(=O)NCCCc3ccccc3)O2)c(=O)[nH]c1=O`, 0%; to `Cc1cccc(N(CC(O)CN(C)C)S(=O)(=O)c2ccccc2)c1` (stereo not given), 0.407%.

Consider `COc1ccc(CCNC(=O)CN(c2ccccc2)S(=O)(=O)c2ccccc2)cc1`, for which the max response, negative = inhibition is -3.43%.

Consider `N#CCCn1cnc2ccccc21`, for which the max response, negative = inhibition was -1.87%. Under `Cc1cc(OCC(=O)Nc2nccs2)c2c(C)c(C)c(=O)oc2c1` stands 52.2%; under `CCn1cc(C(=O)NCCCN2CCCCCC2)c(=O)c2cc(S(=O)(=O)N3CCc4ccccc4C3)ccc21`, -2.35%. `CC(C)NC(=O)N1Cc2cc(C(=O)NCC(F)(F)F)nc(-c3cccc(-c4cc5ccccc5o4)c3)c2[C@@H]1CCO`: the max response, negative = inhibition is 18.7%. `CCOCCCNCc1ccc(OCc2ccc(F)cc2)c(OC)c1`: the max response, negative = inhibition was 13.1%. To `CCCC(=O)N1CCC1(C)C(=O)Nc1ccc(-n2cncn2)cc1` (stereo not given) belongs -18.5%; to `CCc1ccccc1NC(=O)CSc1nnc([C@@H](NC(=O)OC(C)(C)C)C(C)CC)o1` (stereo not given in full), -1.74%; to `N/C(=N\OC(=O)Nc1ccccc1)c1ccno1`, -63.2% (active). To `COc1ccccc1CNC(=O)c1cc(-c2cc(Cl)ccc2C)n[nH]1` belongs 3%; to `CCN1CCCC1CNC(=O)c1ccc2c(c1)NC(=O)/C(=C\c1ccccc1F)S2` (stereo not given), -21.4%; to `Cc1ccccc1C(OCCN(C)C)C1CCCCC1` (stereo not given), -100% (active).

With `CCN(CC)CCNc1ccc(Cl)cc1[N+](=O)[O-]`, the max response, negative = inhibition is -86.2% (active). For the molecule `O=C(NCCc1c[nH]c2ccccc12)C1CCN(Cc2ccc(Br)cc2)CC1`, the max response, negative = inhibition was -82.8% (active). Under `CC1=C(C(=O)N2CCOCC2)CC(CC(=O)NCC2CCCCC2)C(=O)N1Cc1ccc(F)cc1` (stereo not given) stands -11.1%; under `CCCCC/C=C/C1=CC(=O)C[C@H](c2ccc(Cl)cc2)C1`, 8.93%; under `O=C(NC1=CC(=O)c2ccccc2C1=O)c1ccccc1`, -88.8% (active). In the case of `O=C1CC[C@@H](C(=O)N2CSC[C@@H]2C(=O)Nc2ccc(C(F)(F)F)cc2)N1`, the max response, negative = inhibition was -3.96%.

Consider `COc1ccc(C(C)(O)c2nc(-c3cc(F)cc(F)c3)cs2)cc1` (stereo not given), for which the max response, negative = inhibition is 2.54%. Under `CCC1NC(=O)c2cccnc2-n2c1nc1ccc(C)cc1c2=O` (stereo not given) stands 16.9%.

As to `Cc1ccc(-c2ccc(C3=CC(=O)CC(C)(C)C3=O)cc2)cc1`, the max response, negative = inhibition was 4.58%. In the case of `CN(Cc1ccccc1)Cc1ccccc1F`, the max response, negative = inhibition is -76.7% (active). Consider `C#Cc1ccc(NC(=O)C2(C)CCN2C(=O)Cc2ccc(-c3ccccc3)cc2)cc1` (stereo not given), for which the max response, negative = inhibition is 4.18%. To `N#Cc1cccc(NC(=O)COC(=O)c2ccccc2C(=O)c2ccc(Cl)c([N+](=O)[O-])c2)c1` belongs -50.7% (active). Under `COCCCNC(=O)c1cccc2c(-c3ccc(O)c(OC)c3)coc12` stands 0.229%; under `COc1ccc(C(=O)NCCNc2ccc([N+](=O)[O-])cn2)cc1`, -27.5%; under `Cc1ccc(NC(=O)[C@H](Cc2ccccc2)NC(=O)CC[C@H]2O[C@@H](n3ccc(=O)[nH]c3=O)[C@H](O)[C@@H]2O)cc1C`, -15.6%.

For `COc1cc2nnn(-c3ccncc3)c2cc1OC`, the max response, negative = inhibition is 28%. Under `CCC(C(=O)Nc1ccc2c(c1)OCCO2)c1ccccc1` (stereo not given) stands -13.2%. To `COC(=O)C[C@H]1C[C@@H]2c3cc(N(C)C)ccc3O[C@@H]2[C@H](CO)O1` belongs 17%; to `c1ccc2cc3[nH]c(CN4CCCCC4)nc3cc2c1`, -50.3% (active). To `O=C(Nc1cccc(C(=O)O)c1)/C(=C\c1ccccc1)NC(=O)c1ccc(Br)o1` belongs -22%. Consider `Cc1cccc(NC(=O)c2nc(S(=O)(=O)Cc3ccccc3)ncc2Cl)c1`, for which the max response, negative = inhibition was -1.08%. To `O=C(NNS(=O)(=O)Cc1ccccc1)c1ccc([N+](=O)[O-])cc1` belongs -19%; to `O=C(O)c1ccc([N+](=O)[O-])cc1Sc1ccsc1`, -56.7% (active). To `CN(C)c1ccc(/C=N/Nc2cc(N3CCOCC3)nc(N3CCOCC3)n2)cc1` belongs -13.4%. Under `Cc1cc2nc(-c3ccc(F)cc3)c(Cc3ccsc3)n2c(C)c1Br` stands 28.2%. In the case of `O=C(CN1CCCCC1)Nc1ccccc1C(=O)NC1CC1`, the max response, negative = inhibition was 18.3%.

On to `COCC(C)NCc1cc(Br)ccc1OC` (stereo not given), for which the max response, negative = inhibition is 13.9%. To `CC1CC(C)CN(CCOc2cccc3ccccc23)C1` (stereo not given) belongs -86.3% (active); to `COC(=O)[C@]12CCCCC=C1N(Cc1ccco1)C(=O)[C@H](CC(=O)NCC1CCCCC1)C2`, -0.188%.

In the case of `CC(C)Cn1cc(-c2cncc3nccn23)cn1`, the max response, negative = inhibition was 19.7%. Under `O=C(CN1CCc2cc3c(cc2C1)OCCCO3)Nc1ccccc1` stands -19.3%. Under `CCOc1ccc2[nH]c(=O)c(CN(CCCO)C(C)=O)cc2c1` stands 3.99%; under `CN(C)CCNC(=O)Nc1cccc(Cl)c1Cl`, -70.3% (active); under `CC(=O)Nc1cccc(Nc2ccc(C#N)cc2)c1`, 1.07%. Under `O=C(NCc1ccc2c(c1)OCO2)c1ccc(Cl)s1` stands -10.3%.

Consider `CCSC1=C(C#N)C(=O)n2c1cc1c2CCCC1`, for which the max response, negative = inhibition was -65.6% (active).

On to `O=C(NC(=O)c1ccccc1)Nc1ccccc1O`, for which the max response, negative = inhibition is -13.1%. As to `CN(C)CCNC(=O)c1ccc(-c2cn3c(-c4ccc(Oc5ccccc5)cc4)cnc3cn2)cc1`, the max response, negative = inhibition is -27.6%.

For `COC(=O)c1ccc2nc(-c3ccc(C)cc3)c(Cc3ccc(OC)cc3C)n2c1`, the max response, negative = inhibition was 0.363%. As for `S=C1Nc2cc(Cl)ccc2Sc2ccccc21`, the max response, negative = inhibition was 4.03%. To `Cc1ccc(C(C)(C)C)c(OCCCCN2CCCC2)c1` belongs -80.6% (active); to `CC(=O)Nc1ccc(CNc2nc(NCCN(C)C)nc3cc(-c4ccccc4)sc23)cc1`, -24.6%. Under `CC1(C(=O)O)CCN1C(=O)/C=C/c1ccccc1` (stereo not given) stands 0%; under `CCOC(=O)[C@]12CCCC=C1N(CCC1=CCCCC1)C(=O)[C@H](CC(=O)NCCCCc1ccccc1)C2`, -12.8%; under `CCNC(=O)C1(C)CCCN(C(=O)c2c(C)noc2C)C1` (stereo not given), 0%. Under `COc1ccc(C(C#N)=C2C=CC(=NO)c3ccccc32)cc1` stands -54% (active). Turning to `O=C(N/N=C/c1cc(Br)c(O)c([N+](=O)[O-])c1)C(O)(c1ccccc1)c1ccccc1`, the max response, negative = inhibition was -10.9%.

With `O=C(Cc1ccc(-n2c(=O)[nH]c3ccccc3c2=O)cc1)N1CCN(c2cccc(Cl)c2)CC1`, the max response, negative = inhibition is 36.6%.

For `CC1CCCN(CC(O)COCc2ccccc2)C1` (stereo not given), the max response, negative = inhibition was -0.0789%. Under `C=CCNC(=S)N1CCc2[nH]c3ccccc3c2C1` stands -14.7%; under `COCCCn1cc(CN2CC(N(C)C)CS2(=O)=O)nn1` (stereo not given), -10.8%. Under `O=S(=O)(c1ccc(OCC(O)CN2CCN(c3ccccc3Cl)CC2)cc1)N1CCOCC1` (stereo not given) stands -73% (active); under `CN(Cc1nc2ccccc2s1)C(=O)c1ccc(F)cc1`, -18.6%. Consider `CCN1C(=O)[C@H]2[C@@H](c3ccc(C(F)(F)F)cc3)N[C@]3(CCCN(Cc4ccc(Br)cc4)C3=O)[C@H]2C1=O`, for which the max response, negative = inhibition is 2.39%.

For the molecule `CCOc1cc(C)c(S(=O)(=O)NCc2ccccn2)cc1C`, the max response, negative = inhibition was 4.2%. To `CCOC(=O)[C@]12CCCC=C1N(Cc1ccc3c(c1)OCO3)C(=O)[C@H](CC(=O)NCc1cccs1)C2` belongs -6.39%; to `COc1ccc(-c2c(C#N)cnc(C)c2C)c(O)c1OC`, 9.2%; to `CCOC(=O)c1c(C)[nH]c(C)c1C(=O)COC(=O)/C=C/c1cccc([N+](=O)[O-])c1`, 19.7%. With `COc1ccc([C@H]2C[C@@H](n3cc(COC(=O)c4ccccc4)nn3)[C@H](O)CN2C(=O)c2cccs2)cc1`, the max response, negative = inhibition was -28.2%.

On to `Cc1cc(=O)oc(C)c1C(=O)NC1CC(C)(C)NC(C)(C)C1`, for which the max response, negative = inhibition was -75.7% (active).

Consider `Cc1ccc(NC(=O)CSc2sc3c(O)cc(=O)[nH]c3c2C#N)cc1C`, for which the max response, negative = inhibition is 12.7%. To `CCc1cc(C(=O)c2ccc(OC)cc2)c(NC(=O)CN2CCN(C)CC2)s1` belongs -7.92%. To `Cc1cc(NC(=O)CSCc2nc(-c3cccc(Cl)c3)oc2C)no1` belongs -28.8%; to `COc1ccc(/C(N)=N/OC(=O)Cc2ccccc2)cc1`, -0.193%; to `C[C@H](CO)N1C[C@H](C)[C@@H](CN(C)S(=O)(=O)c2ccc(F)cc2)OCc2cnnn2CCCC1=O`, -22.3%. As to `CNc1ccc([N+](=O)[O-])cc1C(=O)O`, the max response, negative = inhibition is -6.53%. Under `CN(CC(=O)NC(=O)Nc1ccccc1F)Cc1ccccc1` stands -19.2%. Under `COc1ccccc1N1CCN(Cc2cc(OC)c3c(c2)OCO3)CC1` stands -91.2% (active); under `CCN(CC)CCn1c2c(c(SCC(=O)Nc3nc4ccccc4s3)nc1=O)CCCC2`, -4.31%; under `CCN(CC)C(=O)C(C)N1c2cccc3cccc(c23)S1(=O)=O` (stereo not given), -22.2%. Under `O=C(NCc1nnnn1-c1ccc(Cl)cc1)c1ccc2c(c1)OCO2` stands -11.2%.

`O=C(NCCCN1CCN(c2ccc(F)cc2)CC1)Nc1ccc([N+](=O)[O-])cc1`: the max response, negative = inhibition is -118% (active). Under `COC(=O)c1ccc2nc(C3CCCCC3)c(Cc3cccc(F)c3)n2c1` stands 10.5%.

With `CN1CCN(C(=O)c2ccc(NC(=O)c3ccc(Br)o3)cc2)CC1`, the max response, negative = inhibition was 23.3%.
